# Rows were chosen to be rich in hits. Some 3% of all compounds tested hit in one or more screens of this group.
# hERG WT inh: KCNH2 (human, wildtype) channel inhibition; hit rate 0.37% among 340,000; activity change, % at 1.84 µM; U2OS, BacMam KCNH2, thallium flux FluxOr; stronger effect = lower value; AID 720551; Q12809;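 active means maximum activity change below -70%; inconclusive means maximum activity change between -70% and -50%; inactive means maximum activity change above -50%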; further: on the % scale 0 is the no-effect control and ±100 the full control effect
#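 U2OS cells were transduced with wild-type KCNH2 virus (2.03 x 10^8 / mL) for 4 h at room temperature, then cultured overnight at 37 C. Thallium flux was read with FluxOr dye. Rate constants were normalized to DMSO controls.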
# Chronic BCR inh: chronic active BCR signaling inhibition; ABC-DLBCL IkBa-CBG/CBR reporter, luminescence ratio, 4 h; Potency, µM (series often up to 46.1 µM), for the others: top-dose activity change, negative = inhibition, actives largely listed as inhibitors; hit rate 0.05% among 340,000; active means well fitted inhibition curve with a large enough effect in the signal ratio, with a control signal flat, not every such curve was filed as active; inconclusive means small, poorly fitted or top-dose-only effect, or effect the other way, or a change in a side signal; the % refers to the signal ratio;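 further: potency means the concentration at half of the fitted maximal effect; plate controls were basal doxycycline-induced cells for no effect and cells given 10 µM MG132 for full effect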
#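 Concentration-response series (up to 46 uM) were applied to TMD8 dual-reporter cells for 4 h at 37C with doxycycline. Green/red ratio, after filter-overlap correction, defined %Activity; red signal alone was normalised to basal cells and zero luminescence.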
# KCNH2 3.1 block: inhibitors of human KCNH2 3.1 potassium channel isoform. U2OS KCNH2 3.1, thallium flux FluxOr; stronger effect = lower value. activity change, % (tested at about 1.8 µM). hit rate 0.95% among 340,000;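 active means maximum activity change below -70%; inconclusive means maximum activity change from -70% to -50%; inactive means maximum activity change above -50%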;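 further: thallium influx rate constant from kinetic fluorescence after stimulation buffer; on the % scale 0 is the no-effect control and ±100 the full control effect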
#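 Thallium flux via FluxOr fluorescence (Red40 quencher, 45 min loading) in U2OS cells virally expressing the KCNH2 3.1 isoform (1.77 x 10^8 /mL virus, overnight at 37 C). Rate constants from 2-min kinetic reads post-stimulation, normalised to positive and negative controls.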
# LDHA block: blocks human lactate dehydrogenase A | P00338 | purified LDHA, NADH/diaphorase-resazurin fluorescence; stronger effect = lower value | activity change, % (values are at about 110 or 230 µM) | hit rate 0.15% among 480,000 | AID 1347041; in the data active means activity change below about -30%; inconclusive means mostly about -25% to -30%;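 further: plate controls were DMSO wells for no effect and wells without enzyme for full effect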
#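 Enzyme activity of human lactate dehydrogenase 5 (2 nM; 0.06 mM NADH, 0.2 mM pyruvate, 5 min, RT) is measured via a resazurin/diaphorase fluorescence readout of residual NADH.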
# ALOX12 inh: blocks human arachidonate 12S-lipoxygenase | P18054 | purified 12hLO, xylenol orange hydroperoxide absorbance | Potency, µM (series often up to 108 µM), without a hit: top-dose activity change, negative = inhibition, usual class: inhibitors | hit rate 1.1% among 580,000 | AID 1671190; active means well fitted inhibition curve with a large enough effect; inconclusive means small, poorly fitted or top-dose-only effect, or another doubt; inactive means no such curve, though single readings can be large or run the other way; further: potency means the concentration at half of the fitted maximal effect; on the % scale 0 is the no-effect control and ±100 the full control effect
# Target sequence (P18054 whole entry, looked up): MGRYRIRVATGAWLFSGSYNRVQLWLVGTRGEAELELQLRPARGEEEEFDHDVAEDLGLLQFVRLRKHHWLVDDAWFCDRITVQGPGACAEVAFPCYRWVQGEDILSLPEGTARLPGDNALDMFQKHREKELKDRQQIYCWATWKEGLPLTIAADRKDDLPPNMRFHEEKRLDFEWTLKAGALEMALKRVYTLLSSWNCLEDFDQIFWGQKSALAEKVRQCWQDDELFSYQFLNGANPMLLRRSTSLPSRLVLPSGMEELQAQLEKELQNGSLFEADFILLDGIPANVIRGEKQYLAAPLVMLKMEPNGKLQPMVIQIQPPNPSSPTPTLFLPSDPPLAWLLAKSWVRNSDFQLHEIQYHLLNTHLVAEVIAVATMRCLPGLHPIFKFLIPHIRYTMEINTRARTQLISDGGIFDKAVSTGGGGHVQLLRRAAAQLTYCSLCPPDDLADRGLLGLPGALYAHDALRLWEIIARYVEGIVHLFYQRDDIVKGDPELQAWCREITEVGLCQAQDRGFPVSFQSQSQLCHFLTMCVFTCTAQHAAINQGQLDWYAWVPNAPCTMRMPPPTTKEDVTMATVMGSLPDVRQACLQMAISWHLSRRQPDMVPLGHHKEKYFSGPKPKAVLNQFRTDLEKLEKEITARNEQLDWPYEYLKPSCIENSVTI
#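 Purified human 12hLO (150 nM final) in 25 mM Hepes, 0.01% Triton X-100, pH 7.0 was preincubated 15 min at room temperature with compound. Then 40 uM arachidonic acid was added, 30 min. Hydroperoxide was read by Fe-XO absorbance ratio 573/405 nm.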
# ClpP mod: qHTS Assay for Activators of ClpP | Potency, µM (titrated, usually from 57.5 µM), without a hit: at the top dose activity change, negative = active | hit rate 1.9% among 340,000 | AID 651965, 2013 | purified B. subtilis ClpP, FRET peptide cleavage, 20 min; active means well fitted falling curve with a large enough effect; inconclusive means small, poorly fitted or top-dose-only effect; inactive means no such curve, though single readings can be large or run the other way; further: potency means the concentration at half of the fitted maximal effect; the source files actives as falling curves though it sought activators and does not explain the sign; nearly all actives have a fitted effect of over 65% in size
#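 Purified B. subtilis ClpP, 10 microg/mL final in Tris/HCl pH8 with KCl, BSA, glycerol and Tween-20, cleaved an Abz/nitrotyrosine-quenched decapeptide. Fluorescence (ex 320, em 430) was read at 0 and 20 min at room temperature. Delta was normalized to 5.8 microM ADEP and DMSO/no-enzyme controls.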
# * hit, by the source's call; i = inactive; ? = inconclusive; nt = not tested or not shown; [ ] = dose if it differs, or a comment.
SMILES,hERG WT inh,Chronic BCR inh,KCNH2 3.1 block,LDHA block,ALOX12 inh,ClpP mod
COc1ccc(C(=O)ON=C2CCCCC2)cc1Br,nt,nt,nt,1,8%,nt
CCN(CC)c1cc2c(cc1F)c(=O)c(S(=O)(=O)c1ccc(C)cc1)cn2Cc1ccc(F)cc1,nt,nt,nt,-3,-12%,13µM*
C/C(=N\NC(=O)c1c(Cl)c(C)nn1C)c1cccc(NC(=O)COc2ccc(Cl)cc2)c1,-1,0%,-82*,-5,-13%,-7%
O=C(CCSc1nc(-c2ccc3c(c2)OCO3)cc(C(F)(F)F)n1)NCc1ccccc1,6,-15%,?,-3,0%,-3%
COc1ccc(CN2CC[C@H]3C=CCc4cccc(c43)C2)cc1,1,-11%,-85*,5,?,-2%
COc1ccc(N(CC(=O)NC2CC3CCC2C3)S(=O)(=O)c2ccc(C)cc2)cc1 (stereo not given),-12,2%,-6,-7,i,0%
COc1cccc(CNC(=O)C2Cn3cccc3C(=O)N2Cc2cccnc2)c1 (stereo not given),nt,nt,nt,nt,36%,nt
COc1ccc(Cc2nnc(/C=C/c3ccccc3OC)o2)cc1,nt,nt,nt,-2,2%,nt
CC(C)(C)c1ccc(C(=O)NCCCNC(=O)c2ccc(C(C)(C)C)cc2)cc1,nt,nt,nt,5,?,nt
C[C@]1(CO)[C@H]2Cc3sc(NC(=O)c4ccco4)nc3[C@@H](CC(=O)Nc3ccccc3)[C@]2(C)CC[C@H]1O,nt,nt,nt,nt,12%,nt
C=CCn1c(=O)c2ccc(C(=O)NCc3ccccc3)cc2n(Cc2ccc(Cl)cc2)c1=O,10,-3%,1,-3,-12%,9%
COc1ccc(C(=O)NC(=S)Nc2ccccc2N2CCCCC2)cc1[N+](=O)[O-],6,?,-14,0,40µM*,0%
COc1ccc([C@H]2Cc3cc(O)cc(O)c3C(=O)O2)cc1O,4,-2%,-8,1,22µM*,-6%
CCN(C(=S)Nc1cc(S(=O)(=O)N2CCOCC2)ccc1Cl)c1cccc2ccccc12,-1,-2%,-4,26,3%,11µM*
CC1(C(=O)NS(=O)(=O)c2cccc(F)c2)CCN1C(=O)c1ccccc1CCc1ccccc1 (stereo not given),nt,nt,nt,0,7.1µM*,0%
NC(=O)N/N=C\c1cc(Br)ccc1O,6,6%,12,11,-15%,1%
O=C(CN1CCCC1)Nc1ccc(F)cc1,-3,-1%,4,-1,-4%,nt
CC(C)N(CCNCC(O)COc1ccc(C(C)(C)c2ccccc2)cc1)C(C)C (stereo not given),-96*,?,?,-18,?,0%
O=C(NCCCN1CCOCC1)NC12CC3CC(CC(C3)C1)C2,0,0%,-17,-2,7%,0%
CCC1c2ccsc2CCN1C(=O)/C=C/c1ccccc1 (stereo not given),nt,nt,nt,-22,10%,nt
COc1cc(C)c(/C=C(\C#N)C(=O)Nc2cccc(Cl)c2C)cc1C(C)C,nt,nt,nt,5,?,nt
COc1ccccc1-n1c(-c2cc(-c3ccc(F)cc3)n[nH]2)n[nH]c1=S,10,-19%,-3,-11,40µM*,nt
Cc1ccccc1S(=O)(=O)Nc1ccccc1SCc1cc(=O)n2cc(Cl)ccc2n1,nt,nt,nt,0,?,nt
NC(=O)c1cc2c(nc1N1CCC3(CCCN(CC4CCC4)C3)C1)CCC2 (stereo not given),nt,nt,nt,nt,57%,nt
Cc1cc(=O)oc2cc(NC(=O)Cc3ccccc3F)ccc12,nt,nt,nt,-9,40µM*,nt
SMILES,hERG WT inh,Chronic BCR inh,KCNH2 3.1 block,LDHA block,ALOX12 inh,ClpP mod
CCOc1ccc(NC(=S)Nc2cc(C)[nH]n2)cc1,-8,0%,1,-7,40µM*,nt
N#Cc1cccc(-c2cn3c(n2)N(C(=O)c2ccco2)CCC3)c1,nt,nt,nt,nt,49%,nt
CC1CN(C)C(C)C/C1=N\Oc1ccc([N+](=O)[O-])cc1 (stereo not given),-14,?,-88*,0,-5%,nt
Nc1c(N(Cc2ccco2)C(=O)c2ccc(Br)cc2)c(=O)[nH]c(=O)n1Cc1ccccc1,-2,-1%,0,-2,28µM*,-8%
COc1ccc(C2CC(c3ccc4ccccc4c3)=NN2C(=O)CNC2CCCCC2)cc1 (stereo not given),60,-6%,-5,-9,45µM*,4%
O=C(/C=C/c1ccc([N+](=O)[O-])cc1)c1ccco1,10,2%,-8,-2,4%,1%
CCOC(=O)C1CCN(S(=O)(=O)c2ccc3c(c2)CC(=O)N3C)CC1,-18,?,-25,19,45µM*,-5%
CCCC(=O)NC1=C(C#N)C2(CCCCC2)Cc2ccccc21,-5,7%,-46,-7,-4%,-2%
Cc1c(C(=O)NCc2cccc(Cl)c2)sc2nc[nH]c(=O)c12,nt,nt,nt,-1,-9%,22µM*
COc1ccc(-c2c(NC(=O)c3ccccc3)oc3ccc(Cl)cc3c2=O)cc1OC,nt,nt,nt,7,-2%,nt
COC(=O)[C@H](CC(C)C)N(Cc1cn(CC2CCCCC2)nn1)S(=O)(=O)c1ccccc1Br,nt,nt,nt,nt,5.6µM*,nt
CCOC(=O)C1CCCN(C(=O)c2cc3cc4ccc(OC)cc4nc3o2)C1 (stereo not given),-4,-14%,13,-6,nt,4%
c1ccc(COc2ccc(OCCCN3CCCC3)cc2)cc1,29,4%,-50,-6,-22%,1%
CCc1cccc(NC(=O)COC(=O)Cc2cccc3ccccc23)c1,nt,nt,nt,-20,?,nt
Cc1noc(C)c1-c1cc(-c2cccc(CO)c2)cn2cncc12,nt,nt,nt,nt,19%[176 µM],nt
CCC(C)c1ccc(NC(=S)NCc2cccnc2)cc1 (stereo not given),1,9%,-94*,-7,0%,-1%
CCN1C(=O)/C(=C/c2c(C)nn(C)c2C)SC1=S,4,-14%,0,2,10µM*,0%
CC(Oc1ccc(Cl)cc1Cl)c1nc(-c2ccncc2)no1 (stereo not given),nt,nt,nt,1,-46%,nt
O=C(CNC(=O)/C(=C/c1ccccc1)NC(=O)c1ccc(Br)cc1)OCc1ccccc1,i,-2%,-85*,-7,-4%,nt
Cc1cc2n(n1)SC(Nc1ccccc1)N2 (stereo not given),1,?,0,-4,14µM*,-1%
Cc1ccccc1N1CCN(CCCN2C(=O)CC(=C(c3ccccc3)c3ccccc3)C2=O)CC1,-38,2%,-46,-4,?,-2%
CCNc1oc(/C=C/c2cccc(OC)c2)nc1C#N,nt,nt,nt,10,45µM*,nt
COc1ccccc1-c1c(C)c(C)nc(N)c1C#N,-7,2%,-17,4,28%,22µM*
CCCCCC(=O)Nc1cccc(-c2nc3ncccc3o2)c1,7,0%,4,0,12%,?
Cc1ccccc1OCCn1cnc2c(N)ncnc21,-6,18µM*,-14,-5,-7%,-2%
